The source made the active and inactive calls. How the calls were made is not given here.
What follows are compounds tested on HIV-1 nucleocapsid protein NCp7 (binding to TG oligonucleotide) (assay: HIV Nucleocapsid (AID 346;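 further: potency is for inhibitors that block NC binding and lower polarization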)). Details: HIV-1 NC / fluorescein-TGTGTGTG probe, fluorescence polarization.
Summary of the method: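 Reagents dispensed (10 nM TG4xF, 100 nM HIV-1 NC), plates spun, compounds pin-transferred, then incubated 1 hr at room temperature before FP imaging. Buffer: Hepes pH 7.5, 250mM NaCl, 1uM ZnCl2, 100 uM TCEP, 5 mM 2-mercaptoethanol.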
Potency means the concentration at half of the fitted maximal effect.

Row | SMILES | Potency
1 | CC(=O)N1CCC2(CC1)CN(C(=O)Nc1cccc(C#N)c1)C2 | > 20 µM (inactive)
2 | COCC(=O)N1CCC2(CC1)CCN(C(c1ccccc1)c1ccccc1)CC2 | > 20 µM (inactive)
3 | CN(Cc1ccco1)c1ccnc(-c2cccc(NS(C)(=O)=O)c2)n1 | > 20 µM (inactive)
4 | COc1ccccc1-c1nc(NCCNC(C)=O)c2ccccc2n1 | > 20 µM (inactive)
5 | CNc1ccnc(-c2cccc(NS(C)(=O)=O)c2)n1 | > 20 µM (inactive)
6 | CN1CCN(c2ccnc(-c3ccoc3)n2)CC1 | > 20 µM (inactive)
7 | COCCNc1nc(-c2ccccc2Cl)nc2ccccc12 | > 20 µM (inactive)
8 | COc1ccc(C(=O)N2CCC3(CCN(Cc4nccs4)CC3)CC2)cc1 | > 20 µM (inactive)
9 | COc1ccccc1CNc1cc(-c2cccc(C#N)c2)ncn1 | > 20 µM (inactive)
10 | COCCn1c(=O)cnc2cnc(OCc3ccccc3)nc21 | > 20 µM (inactive)
11 | COc1ccc(C(=O)N2CCC[C@@]3(CCN(Cc4ccc(C#N)cc4)C3)C2)cc1 | > 20 µM (inactive)
12 | CS(=O)(=O)Nc1cccc(-c2cncnc2NCc2cccs2)c1 | > 20 µM (inactive)
13 | CC(=O)NCCNc1nc(-c2ccccc2CN(C)C)nc2ccccc12 | > 20 µM (inactive)
14 | COC(=O)N1CCC2(CCCN(c3ccncc3)C2)CC1 | > 20 µM (inactive)
15 | c1ccc(Nc2ncnc3ccc(-c4ccc5c(c4)OCO5)cc23)cc1 | > 20 µM (inactive)
16 | N#Cc1cccc(-c2nccc(NCc3ccccc3)n2)c1 | > 20 µM (inactive)
17 | Cc1nc2cnc(OCc3ccccc3)nc2n(CCC#N)c1=O | > 20 µM (inactive)
18 | N#Cc1ccccc1-c1cncnc1NCc1cccnc1 | > 20 µM (inactive)
19 | O=C(c1csnn1)N1CCC2(CC1)CCN(C(c1ccccc1)c1ccccc1)CC2 | > 20 µM (inactive)
20 | CN(C)c1ccc(-c2cc(Nc3ccc(F)cc3)ncn2)cc1 | > 20 µM (inactive)

Row | SMILES | Potency
21 | c1cncc(-c2nc(-n3ccnc3)c3ccccc3n2)c1 | > 20 µM (inactive)
22 | COC(=O)N1CCC2(CC1)CCN(C(c1ccccc1)c1ccccc1)CC2 | > 20 µM (inactive)
23 | Cc1noc(C)c1C(=O)N1CCC2(CC1)CCN(c1cccc(-c3ccccc3)c1)CC2 | > 20 µM (inactive)
24 | COc1ccc(Oc2ncc3nc(-c4ccc(OC)cc4)c(=O)n(C4CC4)c3n2)cc1 | > 20 µM (inactive)
25 | N#CCCn1c(=O)c(-c2ccccc2)nc2cnc(N3CCOCC3)nc21 | > 20 µM (inactive)
26 | COc1ccc(-n2c(=O)c(CCc3ccccc3)nc3cnc(N4CCN(C)CC4)nc32)cc1 | > 20 µM (inactive)
27 | Cn1c(=O)cnc2cnc(Oc3ccccc3)nc21 | > 20 µM (inactive)
28 | COc1cccc(-c2cncnc2NCc2cccs2)c1 | > 20 µM (inactive)
29 | COc1ncc2nc(CCc3ccccc3)c(=O)n(Cc3cccs3)c2n1 | > 20 µM (inactive)
30 | CN1CCN(c2ncncc2-c2ccc(C(=O)N(C)C)cc2)CC1 | > 20 µM (inactive)
31 | COc1ccc(C(=O)N2CCC3(CCN(C(=O)Nc4ccccc4)CC3)CC2)cc1 | > 20 µM (inactive)
32 | c1cn(-c2cc(-c3ccc4c(c3)OCO4)ncn2)cn1 | > 20 µM (inactive)
33 | CN(C)c1ncc2nc(-c3ccccc3)c(=O)n(Cc3ccc(F)cc3)c2n1 | > 20 µM (inactive)
34 | CN(C)c1ncnc2ccc(-c3ccoc3)cc12 | > 20 µM (inactive)
35 | COc1ccc(Oc2ncc3nc(-c4ccc(F)cc4)c(=O)n(Cc4cccs4)c3n2)cc1 | > 20 µM (inactive)
36 | COc1ccccc1CNc1ccnc(-c2ccccc2OC)n1 | > 20 µM (inactive)
37 | COc1ccc(-n2c(=O)c(CCc3ccccc3)nc3cnc(OC)nc32)cc1 | > 20 µM (inactive)
38 | O=C(c1ccco1)N1CCC2(CC1)CN(c1ccccn1)C2 | > 20 µM (inactive)
39 | CS(=O)(=O)Nc1cccc(-c2ccc3ncnc(NCCN4CCOCC4)c3c2)c1 | > 20 µM (inactive)
40 | O=c1c(CCc2ccccc2)nc2cnc(N3CCOCC3)nc2n1C[C@H]1CCCO1 | > 20 µM (inactive)
